ASM inhibitor: blocks human secretory acid sphingomyelinase; placental ASM, HMU-PC fluorogenic substrate, 60 min; Potency, µM (titrated, usually from 57.5 µM), hits mostly inhibitors; hit rate 0.006% among 340,000; AID 504937
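qHTS format. ASM enzyme prepared from human placenta hydrolyses the fluorogenic substrate HMU-PC0 (9 uM final) over 60 min at 37 °C after a 10 min compound preincubation.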
Mm-Cpn inhibitor: M. maripaludis TRiC chaperonin inhibition; hit rate 0.031% among 330,000; purified Mm-Cpn ATPase, ADP Transcreener TR-FRET; Potency, µM (top dose mostly 76.9 µM), actives largely listed as inhibitors; AID 504842; also: nearly all actives have a fitted effect of over 80% in size
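25 nM Mm-CPN + cpd, 10 min 37°C; + 10 uM ATP, 30 min 37°C; buffer 30 mM Tris pH 7.4, 100 mM KCl, 5 mM MgCl2, 1 mM DTT; Transcreener ADP HTRF detection 30 min RT.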
p53 reactivation: mutant p53 re-activation in reporter cells; H1299 p53-A138V BP100-luciferase reporter, luminescence, 24 h; Potency, µM (series often up to 92.2 µM), most hits filed as activators; hit rate 0.063% among 320,000; also: nearly all actives have a fitted effect of over 45% in size
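p53-null H1299 cells stably carrying temperature-sensitive p53-A138V and a BP100-luciferase reporter were pinned with compounds (4-point, 1:5 series) and held 24 hrs at 37 deg C. Luminescence was read 10 min after detection reagent.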
KCNH2 3.1 block: blocks the human KCNH2 3.1 channel isoform. U2OS KCNH2 3.1, thallium flux FluxOr; hits give low values. activity change, % (tested at about 1.8 µM). hit rate 0.95% among 340,000. AID 720553;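 active = maximum activity change below -70%; inconclusive = maximum activity change from -70% to -50%; inactive = maximum activity change above -50%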;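 also: thallium influx rate constant from kinetic fluorescence after stimulation buffer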
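Thallium flux read-out: FluxOr dye with Red40 quencher in HBSS/HEPES, 45 min at RT. Rate constants from kinetic reads were normalized to positive and negative DMSO controls. Cells: U2OS virally expressing the 3.1 isoform.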
KCNH2 WT inh: blocks the wildtype human KCNH2 potassium channel | U2OS, BacMam KCNH2, thallium flux FluxOr; hits give low values | AID 720551 | hit rate 0.37% among 340,000 | activity change, % at 1.84 µM;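 active = maximum activity change below -70%; inconclusive = maximum activity change between -70% and -50%; inactive = maximum activity change above -50%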
Target sequence (Q12809 whole entry, looked up): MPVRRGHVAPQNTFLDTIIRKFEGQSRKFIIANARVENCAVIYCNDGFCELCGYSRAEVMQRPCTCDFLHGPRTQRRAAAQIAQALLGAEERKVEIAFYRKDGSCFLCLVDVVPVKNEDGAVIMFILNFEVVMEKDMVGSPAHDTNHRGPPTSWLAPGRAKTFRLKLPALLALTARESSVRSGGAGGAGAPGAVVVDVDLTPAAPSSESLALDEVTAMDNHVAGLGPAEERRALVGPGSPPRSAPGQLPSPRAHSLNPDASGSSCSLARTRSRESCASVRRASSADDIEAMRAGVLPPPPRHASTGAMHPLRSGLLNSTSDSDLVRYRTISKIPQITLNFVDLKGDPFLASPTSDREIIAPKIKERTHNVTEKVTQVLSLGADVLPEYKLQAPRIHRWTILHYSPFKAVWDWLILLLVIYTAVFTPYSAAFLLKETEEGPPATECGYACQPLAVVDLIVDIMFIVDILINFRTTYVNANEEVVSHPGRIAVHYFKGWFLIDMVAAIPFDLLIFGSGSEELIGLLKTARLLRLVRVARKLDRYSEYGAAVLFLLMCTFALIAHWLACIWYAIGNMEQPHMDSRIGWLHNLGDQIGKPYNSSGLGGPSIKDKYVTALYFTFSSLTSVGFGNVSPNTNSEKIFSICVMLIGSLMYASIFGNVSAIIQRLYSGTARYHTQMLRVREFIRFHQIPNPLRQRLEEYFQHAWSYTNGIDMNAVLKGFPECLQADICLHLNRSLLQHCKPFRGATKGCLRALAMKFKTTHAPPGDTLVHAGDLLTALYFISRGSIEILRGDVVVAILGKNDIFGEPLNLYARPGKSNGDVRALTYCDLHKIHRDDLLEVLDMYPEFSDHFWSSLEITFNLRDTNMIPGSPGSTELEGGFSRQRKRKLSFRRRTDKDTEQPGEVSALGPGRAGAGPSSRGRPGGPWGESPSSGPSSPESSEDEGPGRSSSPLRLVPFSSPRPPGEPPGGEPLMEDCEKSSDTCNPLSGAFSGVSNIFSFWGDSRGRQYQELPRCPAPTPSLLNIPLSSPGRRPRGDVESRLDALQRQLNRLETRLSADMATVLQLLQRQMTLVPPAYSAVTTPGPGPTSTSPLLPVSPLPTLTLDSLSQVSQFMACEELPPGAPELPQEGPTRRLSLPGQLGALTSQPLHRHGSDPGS
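U2OS cells transduced with wild-type KCNH2 virus are loaded with FluxOr dye for 45 min, and thallium flux is measured in kinetic reads before and after stimulation buffer. Rate constants are normalized to DMSO controls.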
uPA generation: cell surface uPA generation inhibition; AID 540303; cell surface uPA generation assay, qHTS; hit rate 0.31% among 330,000; Potency, µM (top dose mostly 38.3 µM), usual class: inhibitors; active = well fitted inhibition curve with a large enough effect; inconclusive = small, poorly fitted or top-dose-only effect; inactive = no such curve, though single readings can be large or run the other way; tested in mouse RAW 264.7 cells; also: nearly all actives have a fitted effect of over 55% in size
Hits are given with their value; n = inactive; u = inconclusive; x = no result shown. Only some compounds are listed: those with a hit (about 1.4% of all), similar ones and a draw of the others. Unless noted, calls follow the shape of the dose curve; as a rule, active = well fitted curve in the direction sought with a large enough effect; inconclusive = small, poorly fitted or top-dose-only effect, or another doubt; inactive = no such curve, though single readings can be large; an effect the other way counts as inactive or inconclusive.

SMILES	ASM inhibitor	Mm-Cpn inhibitor	p53 reactivation	KCNH2 3.1 block	KCNH2 WT inh	uPA generation
O=C(NCCN1CCOCC1)c1ccccc1N1C(=O)[C@@H]2Cc3c([nH]c4ccccc34)C(c3ccccc3)N2C1=O (stereo not given in full)	n	n	n	n	n	n
Cc1cc(C(F)(F)F)c(C#N)c(SCC(=O)NC(C)(C)C)n1	n	n	n	u	n	n
C=CCn1c(O)c(N=NC(=O)CNC(=O)c2ccco2)c2ccccc21	n	n	n	n	n	10µM
CCc1ccc2oc(-c3ccc(OC)cc3)cc(=Nc3c(C)n(C)n(-c4ccccc4)c3=O)c2c1	n	n	n	n	n	8.9µM
O=C(Nc1ccc(F)cc1)C(=O)c1c(O)[nH]c2ccc([N+](=O)[O-])cc12	n	n	n	-82	n	n
COC(=O)c1cc(=O)n(CCc2ccc(OC)c(OC)c2)c(=Nc2ccc(F)c(Cl)c2)s1	n	n	n	n	n	6.3µM
C[C@@H]1CCCCO[C@@H](CN(C)C(=O)CCC(F)(F)F)[C@@H](C)CN([C@H](C)CO)C(=O)c2cc(N(C)C)ccc2O1	x	x	x	n	n	x
CC#CC#Cc1cccc(=O)o1	n	n	n	n	n	5µM
O=C(CCCc1ccccc1)Nc1ccnn1C1CCN(Cc2ccccc2)CC1	n	n	n	n	n	n
CCOc1cc(N2CCOCC2)c(OCC)cc1NC(=O)CN1C(=O)NC(CC)(c2ccc(F)cc2)C1=O (stereo not given)	n	x	x	n	n	n
CCOc1cc(C(=S)N2CCCCC2)ccc1OS(=O)(=O)c1ccc(Br)cc1	n	n	n	n	n	x
COCCNC(=O)c1ccc(N2CC3CC(C2)c2cccc(=O)n2C3)c(NC(=O)c2ccccc2Br)c1 (stereo not given)	x	x	x	n	n	x
CCOC(=O)c1ccc(N=c2sc(C(=O)OC)cc(=O)n2-c2ccc(C(=O)OCC)cc2)cc1	n	n	n	n	n	u
CN(C)CCCN1C(=O)c2cccc3c(Br)ccc(c23)C1=O	n	n	n	n	n	7.9µM
CCN(CC)C(=O)C1=C(C)N(Cc2ccc(OC)cc2)C(=O)C(CC(=O)NCc2cccs2)C1 (stereo not given)	x	x	x	n	n	x
O=C(CCC1CCCCC1)NC1CCCCC1	n	n	n	n	n	n
CCC(=O)Nc1ccc(Nc2ccccc2)cc1	n	n	n	n	-82	n
Cc1cccc(C)c1Nc1nnc(SCc2cn3cccc(C)c3n2)s1	n	n	n	-179	x	n
COc1cccc2nc3cc(C)c(C)cc3nc12	n	n	n	n	n	3.2µM
CC(C)C/C(O)=C/c1nc2cc(Cl)ccc2oc1=O	n	n	n	n	n	1.4µM
CN(C)CCCN(C(=O)/C=C/c1cccs1)c1nc2c(F)cccc2s1	n	n	n	-117	n	n
CCc1noc(C)c1C(=O)OC(C)C(=O)Nc1ccccc1OC (stereo not given)	n	n	n	n	n	n
O=C(Nc1ccccc1N1CCN(C(=O)c2ccc(Cl)cc2)CC1)c1cccc([N+](=O)[O-])c1	n	n	n	-102	-123	n
Cc1ccc(-n2ncc3ccccc3c2=O)cc1Cl	n	n	n	n	n	n
COc1cc(OC)cc(-c2c(-c3ccc(F)cc3)c3cc(-c4cnc(OC)nc4)ccc3n2C)c1	n	n	n	n	n	n
SMILES	ASM inhibitor	Mm-Cpn inhibitor	p53 reactivation	KCNH2 3.1 block	KCNH2 WT inh	uPA generation
COc1ccc(C(=Cc2cc(OC)c(OC)cc2[N+](=O)[O-])C(=O)O)cc1	n	x	x	n	n	n
Cc1ccc(Nc2c([N+](=O)[O-])c(=O)oc3ccccc23)cc1C	n	n	n	-75	n	n
Fc1c(CSC(=S)N2CCOCC2)cccc1CSC(=S)N1CCOCC1	n	n	n	-196	-152	n
Cc1ccc(C(=O)NC(=S)Nc2ccccc2N2CCCC2)cc1[N+](=O)[O-]	n	n	n	n	n	n
O=c1c2ccccc2oc2cc(C#CC3(O)CCCCC3)ccc12	u	x	x	n	n	4.5µM
O=C(CN1CCN(S(=O)(=O)c2ccc(Br)cc2)CC1)N/N=C/c1ccc(Br)s1	n	n	n	-76	n	n
N#CCC(=O)Nc1ccc(C(=O)OCC(=O)c2ccc3c(c2)OCCO3)cc1	n	u	n	n	n	n
Cc1ccc(CN2CCN(Cc3cccn3-c3nccs3)CC2CCO)cc1 (stereo not given)	n	u	n	-88	n	n
Cc1ccc(C(=O)COC(=O)CNC(=O)CNC(=O)c2ccc(C)cc2)cc1	n	n	n	-85	n	n
CCCCc1cc(=O)oc2cc(C)cc(OCC(=O)N3C[C@H]4C[C@@H](C3)c3cccc(=O)n3C4)c12	n	n	x	n	n	n
C#CCOCCOCCOCCNc1nc(N2CCN(C(=O)[C@H](CCCCN)n3cc(C(N)COC(=O)C(F)(F)F)nn3)CC2)nc(N2CCN(C(=O)[C@H](CCCCN)n3cc(C(N)CC(C)C)nn3)CC2)n1 (stereo not given in full)	x	n	n	x	x	x
C=CC[C@H](CC(=O)N[C@H](CO)Cc1ccccc1)C(=O)N[C@@H](COC(=O)[C@@H](CC=C)Cc1ccc(F)cc1)Cc1c[nH]c2ccccc12	n	n	n	-80	n	n
Cc1cc(N2CCN(c3ccc([N+](=O)[O-])c4cccnc34)CC2)c2ccccc2n1	n	n	n	-103	-108	n
Cc1ccc(C)c(C(=O)CN2C(=O)NC3(CCCCCC3)C2=O)c1	n	n	n	n	n	n
COc1cccc(C(NC(C)=O)c2ccc3cccnc3c2O)c1 (stereo not given)	n	n	x	n	-82	n
CCCCCCN1C[C@H](n2cc(C3CC3)nn2)[C@@H](O)C[C@@H]1c1ccccc1	x	x	x	n	n	x
Cc1noc(C)c1S(=O)(=O)N1CCN(c2ccccc2Cl)CC1	n	n	n	n	n	n
COC(=O)c1cc(=O)n(Cc2ccc(OC)c(OC)c2)c(=Nc2ccc(F)cc2)s1	n	n	n	n	n	4.5µM
NC(=O)CC(NC(=O)Cc1ccc(Br)cc1)c1ccc(NCC2CC2)c([N+](=O)[O-])c1 (stereo not given)	n	n	n	-82	n	u
CCCC(=O)Nc1ccc2c(c1)nc(CCN1CCC(C)CC1)n2C	x	x	x	n	n	x
CC(C(Sc1ccccc1N)c1ccccc1)[N+](=O)[O-] (stereo not given)	n	n	n	n	n	11µM
CC1CCCC(=NNc2ccc3ccccc3n2)C1 (stereo not given)	n	x	x	n	n	n
COc1ccc2nc(NC(=O)c3cccc(N4C(=O)CCC4=O)c3)sc2c1	n	n	u	n	n	4.5µM
COc1ccc(NC(=O)/C=C/C(=O)O)cc1Cl	n	6.3µM	n	n	n	n
C#Cc1ccc2c(c1)COc1c3ccccc3nn1-2	n	x	x	x	x	13µM
CC1CCC(C(C)C)C(OC(=O)Cn2c(-c3ccc(Cl)cc3)[n+](C)c3ccccc32)C1 (stereo not given)	n	n	n	n	n	u
Cc1ccc(N2CCN(C(=O)Nc3cccc([N+](=O)[O-])c3)CC2C)cc1 (stereo not given)	n	n	n	-74	-77	n

Screening data as filed in PubChem BioAssay.
